VP16 counter – inhibits Gal4-VP16 luciferase reporter, ROR gamma counter-screen; Drosophila S2 Gal4-VP16 UAS-luciferase, luminescence, 20 h; Potency, µM (titrated, usually from 53.6 µM), without a hit: top-dose activity, negative = inhibition, hits mostly inhibitors; 3.5% of 310,000 active; AID 2546;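 further: Gal4-VP16 expression switched on by copper sulfate through the metallothionein promoter; potency means the concentration at half of the fitted maximal effect; on the % scale 0 is the no-effect control and ±100 the full control effect; nearly all actives have a fitted effect of over 50% in size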
SW480 rerep – induces DNA re-replication in SW480 colon adenocarcinoma cells. AID 624297. 1.8% of 340,000 active. SW480 DNA re-replication, Hoechst DNA content imaging, 48 h. Potency, µM (series often up to 46.1 µM), for the others: top-dose re-replication activation, most hits filed as activators; further: potency means the concentration at half of the fitted maximal effect; % of control where 0% means no effect; nearly all actives have a fitted effect of over 55% in size
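Image-based read-out: total Hoechst fluorescence of nuclei (405 nm excitation, 500-530 nm emission), with hits raising the fraction of high-intensity nuclei. SW480 colon cells incubated 48 hr with compounds at 37 C.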
IL-1B inflam inh – inflammasome signaling inhibition, IL-1 beta readout; THP-1 LPS/ATP IL-1B secretion, AlphaLISA, 16 h; active compounds read low; activity change, % at 57.5 µM; 4.7% of 360,000 active; AID 743279; in the data active means activity change below about -50%; inconclusive means mostly about -30% to -49%; further: on the % scale 0 is the no-effect control and ±100 the full control effect
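THP-1 cells pretreated 1 hr with compounds (up to 57.5 uM final), then stimulated with LPS (250 ng/mL final) plus ATP (1.25 mM final); secreted IL-1B measured by AlphaLISA after 16 hr, decreased signal indicating inhibition.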
MCF10A rerep – DNA re-replication induction in MCF 10a cells; Potency, µM (doses to about 46.1 µM), for the others: top-dose activity, positive = re-replication, usual class: activators; 2.9% of 350,000 active; MCF 10A DNA re-replication, Hoechst nuclear intensity, 48 h; further: potency means the concentration at half of the fitted maximal effect; % of control where 0% means no effect; nearly all actives have a fitted effect of over 50% in size
RORg inh – inhibitors of mouse ROR gamma transcriptional activity; Drosophila S2 Gal4-RORgamma UAS-luciferase reporter, 20 h; Potency, µM (doses to about 53.6 µM), for inactives: at the top dose activity change, negative = inhibition, most hits filed as inhibitors; 5.4% of 310,000 active; AID 2551; further: potency means the concentration at half of the fitted maximal effect; on the % scale 0 is the no-effect control and ±100 the full control effect; nearly all actives have a fitted effect of over 60% in size
Target sequence (P51450 whole entry, looked up, the tested form may be a part): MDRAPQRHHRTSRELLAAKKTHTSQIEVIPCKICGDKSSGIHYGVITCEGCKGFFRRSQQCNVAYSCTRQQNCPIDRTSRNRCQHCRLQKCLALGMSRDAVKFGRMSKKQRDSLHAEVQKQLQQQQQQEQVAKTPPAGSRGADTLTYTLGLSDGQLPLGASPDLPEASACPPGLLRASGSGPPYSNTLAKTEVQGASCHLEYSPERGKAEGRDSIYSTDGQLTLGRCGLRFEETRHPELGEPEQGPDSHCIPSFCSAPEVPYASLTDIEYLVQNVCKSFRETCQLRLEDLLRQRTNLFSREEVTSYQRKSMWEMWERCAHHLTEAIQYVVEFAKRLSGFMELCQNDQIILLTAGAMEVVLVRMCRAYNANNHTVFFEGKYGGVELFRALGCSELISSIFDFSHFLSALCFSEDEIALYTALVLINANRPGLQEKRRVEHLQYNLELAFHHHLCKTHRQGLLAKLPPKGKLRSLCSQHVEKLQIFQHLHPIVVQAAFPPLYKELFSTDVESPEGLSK
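A Gal4/UAS one-hybrid system in insect cells: metallothionein-promoter Gal4–ROR gamma fusion plus Photinus luciferase reporter. Copper sulfate 700 uM final, 20 hr ambient incubation, luminescent detection after 10 min with reagent.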
* marks the source's active call; other numbers are inactive results; u = inconclusive; x = no result shown; ! = not active in a repeat; [ ] = dose if it differs, or a comment. Shown are actives, neighbours in structure and some others; about 11% of the full set was active somewhere. Unless noted, the call rests on the fitted dose curve; in most records, active means well fitted curve in the direction sought with a large enough effect; inconclusive means small, poorly fitted or top-dose-only effect, or another doubt; inactive means no such curve, though single readings can be large; an effect the other way counts as inactive or inconclusive.

SMILES	VP16 counter	SW480 rerep	IL-1B inflam inh	MCF10A rerep	RORg inh
Cc1ccc2nc(NC(=S)NC(=O)c3ccco3)sc2c1	3.5µM*	1%	12	u	0.28µM*
CC(/C=N/n1c(COc2ccccc2)n[nH]c1=S)=C\c1ccco1	-19%	-5%	x	2%	7.1µM*
CCN(Cc1ccccc1)C(=S)NC(=O)c1ccccc1Br	1.1µM*	12µM*	-19	15%	0.79µM*
c1ccc2c(c1)Sc1cnccc1N2CC1CO1 (stereo unspecified)	x	x	-11	x	x
CN(CCc1ccccc1)C(=O)c1ccc(NC(=O)Cc2ccc(NC(=O)C3CCCN(C(=O)C4CCCC4)C3)cc2)cc1 (stereo unspecified)	x	7%[9.22 µM]	22	-54%	x
CCc1ccc(OCCCCCn2ccnc2)cc1	u	-1%	-30	u	11µM*
CCCCNC(=O)c1cc2c(=O)n3cccc(C)c3nc2n(CCN2CCOCC2)c1=N	-3%	u	-2	u	-15%
COc1cccc(OC)c1NC(=O)CN1CCN(C)CC1	2%	u	-3	u	-7%
COc1cc2c(cc1OC)CN(C(=O)c1cc(C3CC3)nn1-c1ccccc1)CC2	x	u	-55*	u	x
COc1ccccc1C(=O)Nc1nc2cc3c(cc2s1)OCCO3	u	u	9	u	u
COc1ccccc1N/C=C/c1onc(C)c1[N+](=O)[O-]	u	14%	-17	2%	11µM*
O=C(COC(=O)C1=Cc2ccccc2OC1)NCc1ccc(F)cc1	x	u	14	-11%	x
COc1ccc(/C=N/n2c(-c3ccccc3)n[nH]c2=S)cc1	4.5µM*	1%	-9	-5%	5.6µM*
O=C(N/N=C/c1cc([N+](=O)[O-])ccc1O)c1ccc2c(c1)OCCO2	1.4µM*	u	18	8%	0.63µM*
CS(=O)c1nc(-c2ccc(Br)cc2)cc(-c2ccccc2)c1C#N (stereo unspecified)	14µM*	2%	-70*	16%	7.9µM*
NC(=O)c1cc[n+](Cc2ccccc2Cl)cc1	0%	-1%	28	0%	-14%
COc1ccc2c(c1)C(=O)[C@H](OC(=O)N[C@H]1CCCc3ccccc31)[C@@H](c1ccc(OC)c(Br)c1)O2	2%	x	x	x	-3%
Cn1nnnc1N=N/C(=N/Nc1ccccc1)c1ccccc1	2.2µM*	u	5	u	0.35µM*
O=C1CC(/C=C/c2ccccc2)=Nc2ccccc2N1	u	-455%[1.84 µM]	-50*	u	28%
O=C(NN=C1CCCC1)c1n[nH]c2c1CCC2	6%	u	109	u	-11%
COC(=O)CSc1nnc(-c2ccccc2O)n1-c1ccc(C)cc1	u	1%	5	4%	u
COc1ccc(NS(=O)(=O)c2cccc(C(=O)NC3CCN(Cc4ccccc4)CC3)c2)cc1	-10%	0%	-70*	16%	-24%
CCn1c(NC(=O)c2ccc(COc3ccc(C)cc3[N+](=O)[O-])o2)nc2ccccc21	5µM*	-4%	-11	u	2.2µM*
COc1ccc2ccccc2c1/C=N/NC(=S)Nc1cc(S(=O)(=O)N2CCOCC2)ccc1N1CCOCC1	10µM*	u	-8	u	2.8µM*
O=C(NC(=S)N1CCN(c2ccc(O)cc2)CC1)c1cccs1	2.8µM*	u	23	u	3.5µM*
SMILES	VP16 counter	SW480 rerep	IL-1B inflam inh	MCF10A rerep	RORg inh
COc1ccc(C(=O)NCCCN2CCCC2=O)cc1S(=O)(=O)N1CCOCC1	x	x	-13	x	x
CC1OC2(C)OC(=N)C1(C#N)C(C#N)(C#N)C2c1ccccc1 (stereo unspecified)	-20%	-99%	0	u	-15%
Cc1csc(NC(=O)c2ccc3c(c2)OCO3)n1	-23%	-15%	-13	-20%	u
CCc1ccc(NC2=NCC(c3ccccc3)S2)cc1 (stereo unspecified)	u	-11%	-6	2%	8.9µM*
CC(C)[C@@H](CC(=O)N[C@@H]1CCNC[C@H]1C(=O)N[C@H](CC(=O)N[C@@H](CCC(=O)O)CC(=O)O)Cc1c[nH]c2ccccc12)NC(=O)C[C@H](CO)NC(=O)[C@@H]1CCCC[C@H]1N	2%	x	x	x	15%
CCN1CCN(Cc2ccc(NC(=O)c3ccc(C)c(NC(=O)c4cc(-c5ccc(Br)cc5)n[nH]4)c3)cc2C(F)(F)F)CC1	u	1%	-58*	u	u
C=CCNC(=S)N/N=C/c1ccc(OCc2ccccc2Cl)cc1	1.6µM*	7.3µM*	14	u	0.79µM*
CC(N)COC(=O)C(CCCCN)NC(=O)Cc1c(-c2ccc3ccccc3c2)[nH]c2c1ccc1ccccc12 (stereo unspecified)	-8%	x	x	x	11%
OCCN1CCN(CC(O)COc2ccc(-c3ccccc3)cc2)CC1 (stereo unspecified)	-1%	-11%	-5	u	5%
COc1ccc(Nc2cc(C)c3ccc(O)cc3n2)cc1	u	u	-50*	u	u
CCCCn1nnnc1C(c1ccccc1)N1CCN(c2ccc(C(F)(F)F)cc2[N+](=O)[O-])CC1 (stereo unspecified)	x	x	-12	x	x
CCc1c(C(=O)N/N=C/c2sccc2C)nnn1-c1nonc1N	10µM*	-9%	-9	-9%	10µM*
CC/C(=C(\c1ccccc1)c1ccc(OCCN(C)C)cc1)c1ccccc1	32µM*!	1.3µM*!	-72*!	u	10µM*!
CSc1ccc(/C=C(\C(=O)O)c2ccc(S(=O)(=O)N3CCCC3)s2)cc1	x	-19%	9	8%	x
COCCNC(=O)c1cc2c(c(-c3cccc(-c4cc5ccccc5o4)c3)n1)[C@@H](CCO)N(S(=O)C(C)(C)C)C2 (stereo partly specified)	x	x	-19	x	x
CCn1c2ccccc2c2cc(NC(C)=O)ccc21	7%	0%	11	-2%	-2%
Cc1ccccc1CSc1nnc(-c2ccccn2)n1C	8%	-10%	-7	3%	-1%
COc1ccc(N=c2cc(-c3ccc(OC)cc3)oc3ccccc23)cc1	0%	u	x	13%	-11%
Cc1cc(C)c(OCC(=O)N(Cc2ccc(N(C)C)cc2)C2CCS(=O)(=O)C2)c(C)c1 (stereo unspecified)	-7%	7%	-72*	15%	13%
COc1cccc([C@@H]2Oc3ccc(OC)cc3C[C@H]2OC(=O)N[C@H]2CCCc3ccccc32)c1	-5%	x	x	x	9%
CN1CCCCC1(C)C(=O)NCc1cc(Cl)ccc1F (stereo unspecified)	x	x	11	x	x
CCCSc1cc(N2CCN(C)CC2)nc(-c2ccc(OC)cc2)n1	-6%	u	-57*	u	1%
